Experimental data reported in PubChem BioAssay.
For part of these data: Potency and affinity values are given separately. Calls of active or inactive are those of the source.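 The calls were made as follows, unless noted: active = compound raising the membrane signal above positive-control mean plus 3 SD in both repeats, and a primary screen hit; inactive = the rest.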

Key:
[1] = test system: TRPC4 beta (transient receptor potential cation channel C4), mouse; assay: TRPC4 cation channel opening, retest – cell-based, Fluo4 calcium, HEK293 TRPC4beta/mu-opioid, duplicates, 10 µM, confirmation (AID 2426;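 active = fluorescence ratio normalized to control raised more than 50% in primary screen plus both repeat runs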;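 as to activation: percent rise of integrated ratio over buffer wells lacking compound which define 0%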); details: Fluo4 calcium fluorescence, at 10 µM; stronger effect = higher value
[2] = test system: transient receptor potential cation channel C4 beta (TRPC4), mouse; assay: TRPC4 cation channel opening, second retest – cell-based, second round, Fluo4, HEK293 TRPC4beta/mu-opioid, 1 µM, confirmation (AID 2461;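 active = primary screen active and over 50% activation in each of two duplicate runs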;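 as to activation: 0% = wells without test compound as baseline of integrated fluorescence ratio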); details: Fluo4 calcium fluorescence, at 1 µM; stronger effect = higher value
[3] = test system: TRPC4 (transient receptor potential cation channel C4 beta), mouse; assay: potentiation of DAMGO EC20 TRPC4 response – cell-based, second round, Fluo-4, HEK293 TRPC4beta/mu-opioid, 1 µM, confirmation (AID 2554;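 active = primary screen hit whose fluorescence ratio, in both repeats, exceeds the weak agonist control mean by 3 SD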); details: DAMGO EC20, Fluo-4 calcium flux, at 1 µM; stronger effect = higher value
[4] = test system: TRPC4 beta (transient receptor potential cation channel C4), mouse; assay: potentiation of DAMGO EC20 TRPC4 response – cell-based, Fluo-4, HEK293 TRPC4beta/mu-opioid, confirmation (AID 2555;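 active = primary screen hit whose calcium fluorescence ratio, in both repeats, exceeds the weak agonist control mean by 3 SD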); details: DAMGO EC20, Fluo-4 calcium flux, at 10 µM; stronger effect = higher value
[5] = target: Short transient receptor potential channel 4 (Mus musculus) (UniProt Q9QUQ5); assay: blockers of DAMGO-evoked TRPC4 calcium flux – cell-based, Fluo4, HEK293 TRPC4beta/mu-opioid, confirmation (AID 2636;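 active = calcium signal cut by more than 3 SD below the full-agonist control yet still positive, in both repeats and the earlier primary screen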); details: at 10 µM; stronger effect = higher value
[6] = target: Short transient receptor potential channel 4 (Mus musculus) (UniProt Q9QUQ5); assay: blockers of DAMGO-evoked TRPC4 calcium flux – cell-based, second round, Fluo4, HEK293 TRPC4beta/mu-opioid, 1 µM, confirmation (AID 2637;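 active = calcium signal ratio cut to more than 3 SD under the fully stimulated control mean yet still positive, in both repeats and the primary screen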;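 as to inhibition: percent of integrated ratio relative to wells lacking test compound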); details: at 1 µM; stronger effect = higher value
[7] = target: Short transient receptor potential channel 4 (Mus musculus) (UniProt Q9QUQ5); assay: calcium entry via TRPC4 opening agents – cell-based, HEK293 TRPC4/mu-opioid, Fluo-4 calcium, dose response (AID 434937;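 active = primary screen activator hit with a dose response curve and TRPC4 channel activation at any tested dose; inactive = no activation, no dose response, or not a primary hit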)
[8] = target: Short transient receptor potential channel 4 (Mus musculus) (UniProt Q9QUQ5); assay: potentiation of DAMGO-evoked TRPC4 calcium signal – cell-based, HEK293 TRPC4/mu-opioid, Fluo-4 calcium, EC20 DAMGO, dose response (AID 434941;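 active = earlier screen potentiator hit that boosts the TRPC4 ion channel at some dose, with a dose response; inactive = no potentiation, no dose response, or not a prior hit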;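 also: calcium entry triggered by an EC20 dose of DAMGO at the co-expressed mu-opioid receptor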)
[9] = target: Short transient receptor potential channel 4 (Mus musculus) (UniProt Q9QUQ5); assay: block of DAMGO-driven TRPC4 calcium entry – cell-based, HEK293 TRPC4/mu-opioid, Fluo-4 calcium, dose response (AID 434942;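 active = primary screen inhibitor hit that blocks the TRPC4 channel at some tested dose, yielding a dose curve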)
[10] = target: Short transient receptor potential channel 6 (Mus musculus) (UniProt Q61143); assay: TRPC6 blockade by TRPC4 inhibitor hits – cell-based, HEK293, membrane potential dye, duplicate, selectivity assay for TRPC4 inhibitor project, confirmation (AID 434948;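 active = active in primary screen and both duplicates, each dropping signal beyond three positive-control SD with fluorescence still positive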); details: HEK293 TRPC6, membrane potential dye fluorescence, at 10 µM, stimulated with maximal-effect acetylcholine; stronger effect = higher value
[11] = target: Short transient receptor potential channel 6 (Mus musculus) (UniProt Q61143); assay: TRPC6 opening by TRPC4 activator hits – cell-based, HEK293, membrane potential dye, duplicate, selectivity assay for TRPC4 activator project, confirmation (AID 434950;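 active = membrane potential signal rise above negative control mean plus 3 SD in both duplicates, also active in the earlier TRPC4 screen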;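 as to activation: 0% = buffer only wells and 100% = acetylcholine maximal-effect wells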); details: HEK293 TRPC6, membrane potential fluorescence, at 10 µM; activation: stronger effect = higher value; outcome: activation
[12] = target: Short transient receptor potential channel 6 (Mus musculus) (UniProt Q61143); assay: positive modulators of mouse TRPC6 channel – HEK293 cells, membrane potential dye, duplicate, selectivity assay for TRPC4 potentiator project, confirmation (AID 434952); details: HEK293 TRPC6, membrane potential dye fluorescence, at 10 µM, maximal acetylcholine added after compound; stronger effect = higher value
[13] = target: Short transient receptor potential channel 4 (Mus musculus) (UniProt Q9QUQ5); assay: calcium flux activators in TRPC4/5HT1a cells, counter-screen for TRPC4 activator project, cell-based, second counter screen, HEK293 TRPC4/5HT1a, Fluo-4 (AID 434977;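 active = calcium signal rise above buffer-control mean plus 5 SD in both duplicates, and also a hit in the primary screen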;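 as to activation: plate controls were assay buffer for no effect and maximal serotonin response for full effect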); details: Fluo-4 calcium flux, at 10 µM; stronger effect = higher value
[14] = serotonin-gated TRPC4 signal block – cell-based, second counter screen, HEK293 TRPC4/5HT1a, Fluo-4, counter-screen for TRPC4 inhibitor project, confirmation (AID 434978;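 active = primary screen active whose calcium signal fell more than 3 SD beyond the full-serotonin control mean in both duplicate plates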;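 as to outcome: serotonin given first at submaximal then at maximal dose after compound preincubation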); details: Fluo-4 calcium flux, at 10 µM, serotonin added to trigger calcium flux; stronger effect = higher value
[15] = test system: TRPC4 (mouse), co-expressed with 5HT1a in HEK293; assay: enhancement of serotonin-evoked TRPC4 response – cell-based, second counter screen, HEK293 TRPC4/5HT1a, Fluo-4, counter-screen for TRPC4 potentiator project, confirmation (AID 434979;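 active = signal rise over 3 SD above mean of control wells given weak agonist, in both repeats and first screen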); details: Fluo-4 calcium flux, at 10 µM, serotonin added at its EC20 dose; stronger effect = higher value
[16] = nonspecific calcium rise without TRPC4 – cell-based, HEK293 mu-opioid receptor line, counter-screen for TRPC4 activator project, confirmation (AID 449723;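 active = hit in primary screen, with calcium signal over 5 SD above buffer well mean in both duplicates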;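 also: counter screen cells carry the mu-opioid receptor alone and lack TRPC4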); details: HEK293 mu-opioid cells, Fluo-4 calcium fluorescence, at 10 µM; stronger effect = higher value
[17] = nonspecific potentiation of DAMGO calcium response – cell-based, HEK293 mu-opioid receptor line, counter-screen for TRPC4 allosteric potentiator project, confirmation (AID 449724;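 active = calcium signal rise more than 3 SD above the low-dose agonist control mean, in both duplicate plates and the primary screen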); details: HEK293 mu-opioid receptor cells, Fluo-4 calcium flux, at 10 µM, compound added before EC20 DAMGO stimulus; stronger effect = higher value

Short transient receptor potential channel 4 (Mus musculus), sequence (Q9QUQ5 whole entry, looked up): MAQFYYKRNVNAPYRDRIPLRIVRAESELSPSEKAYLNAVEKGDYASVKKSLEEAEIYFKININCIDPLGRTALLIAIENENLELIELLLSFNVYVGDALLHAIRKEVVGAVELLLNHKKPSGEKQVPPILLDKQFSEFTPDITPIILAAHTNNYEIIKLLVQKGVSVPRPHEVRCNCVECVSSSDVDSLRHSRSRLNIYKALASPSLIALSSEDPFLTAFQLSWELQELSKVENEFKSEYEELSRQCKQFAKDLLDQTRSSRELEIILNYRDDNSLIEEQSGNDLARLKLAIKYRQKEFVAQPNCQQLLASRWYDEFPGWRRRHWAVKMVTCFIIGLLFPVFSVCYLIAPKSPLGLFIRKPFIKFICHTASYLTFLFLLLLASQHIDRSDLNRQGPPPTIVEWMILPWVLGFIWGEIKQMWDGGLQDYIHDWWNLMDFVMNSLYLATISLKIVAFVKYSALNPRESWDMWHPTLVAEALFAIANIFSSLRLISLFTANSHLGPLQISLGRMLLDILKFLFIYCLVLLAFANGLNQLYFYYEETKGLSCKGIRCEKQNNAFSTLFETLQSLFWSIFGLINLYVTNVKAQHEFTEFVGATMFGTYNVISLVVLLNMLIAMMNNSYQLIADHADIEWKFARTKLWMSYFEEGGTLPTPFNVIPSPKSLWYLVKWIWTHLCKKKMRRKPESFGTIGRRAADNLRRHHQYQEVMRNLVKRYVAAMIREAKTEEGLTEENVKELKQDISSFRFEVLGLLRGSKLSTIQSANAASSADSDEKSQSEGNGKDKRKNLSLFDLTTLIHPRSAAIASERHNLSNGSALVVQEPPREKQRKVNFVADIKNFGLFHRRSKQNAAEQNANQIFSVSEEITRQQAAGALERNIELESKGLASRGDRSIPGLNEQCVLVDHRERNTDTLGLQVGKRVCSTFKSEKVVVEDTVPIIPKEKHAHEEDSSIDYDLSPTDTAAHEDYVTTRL
Short transient receptor potential channel 6 (Mus musculus), sequence (Q61143 whole entry, looked up): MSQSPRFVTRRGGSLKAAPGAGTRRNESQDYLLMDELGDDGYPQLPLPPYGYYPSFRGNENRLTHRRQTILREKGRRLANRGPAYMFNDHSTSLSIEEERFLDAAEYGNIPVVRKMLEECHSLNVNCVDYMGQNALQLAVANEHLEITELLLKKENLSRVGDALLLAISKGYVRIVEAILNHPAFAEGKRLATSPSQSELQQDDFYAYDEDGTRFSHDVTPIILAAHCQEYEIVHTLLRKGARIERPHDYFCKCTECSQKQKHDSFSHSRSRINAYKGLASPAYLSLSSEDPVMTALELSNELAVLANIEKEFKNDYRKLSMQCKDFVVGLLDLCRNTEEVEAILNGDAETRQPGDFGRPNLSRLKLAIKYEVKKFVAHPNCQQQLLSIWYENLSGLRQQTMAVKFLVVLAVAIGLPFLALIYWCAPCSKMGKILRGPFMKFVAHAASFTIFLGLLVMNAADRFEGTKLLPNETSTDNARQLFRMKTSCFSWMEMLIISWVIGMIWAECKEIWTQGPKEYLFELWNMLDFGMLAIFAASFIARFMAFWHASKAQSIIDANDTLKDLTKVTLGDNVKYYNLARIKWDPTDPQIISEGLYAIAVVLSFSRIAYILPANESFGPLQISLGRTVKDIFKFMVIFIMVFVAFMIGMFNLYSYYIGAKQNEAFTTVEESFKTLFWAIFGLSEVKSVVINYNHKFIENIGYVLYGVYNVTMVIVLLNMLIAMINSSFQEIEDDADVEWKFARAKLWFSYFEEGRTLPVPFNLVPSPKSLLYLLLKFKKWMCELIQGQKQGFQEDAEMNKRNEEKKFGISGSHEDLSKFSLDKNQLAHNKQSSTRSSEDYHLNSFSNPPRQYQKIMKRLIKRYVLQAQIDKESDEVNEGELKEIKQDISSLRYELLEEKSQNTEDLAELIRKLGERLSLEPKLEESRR

COc1ccccc1N(C(=O)c1snc(C(N)=O)c1N)C(C(=O)NCc1ccccc1)c1ccc(O)cc1 (stereo not given)
inactive: outcome [1] | outcome [2] | outcome [3] | outcome [4] | outcome [7] | outcome [8] | outcome [9] | outcome [10] | outcome [11] | outcome [12] | outcome [13] | outcome [15] | outcome [16] | outcome [17]
active: inhibition [5] 91% | inhibition [6] 51% | inhibition [14] 26.4%

C=CCOc1ccc(CN(C)Cc2nc3cc(C(F)(F)F)ccc3c(=O)[nH]2)cc1
inactive: outcome [1] | outcome [2] | outcome [3] | outcome [4] | outcome [5] | outcome [6] | outcome [7] | outcome [8] | outcome [9] | outcome [10] | outcome [11] | outcome [12] | outcome [13] | outcome [14] | outcome [16] | outcome [17]
active: potentiation [15] 10.9%

Oc1cccc(C(=S)N2CCN(Cc3ccccc3)CC2)c1
inactive: outcome [1] | outcome [2] | outcome [3] | outcome [4] | outcome [5] | outcome [6] | outcome [7] | outcome [8] | outcome [9] | outcome [10] | outcome [11] | outcome [12] | outcome [13] | outcome [14] | outcome [15] | outcome [16] | outcome [17]

CC1(C)Cc2nc3oc4c(=O)n(CC(=O)Nc5ccccc5)cnc4c3cc2CO1
inactive: outcome [1] | outcome [2] | outcome [3] | outcome [4] | outcome [5] | outcome [6] | outcome [7] | outcome [8] | outcome [9] | outcome [10] | outcome [11] | outcome [12] | outcome [13] | outcome [14] | outcome [15] | outcome [16] | outcome [17]

Cc1cc(OCC(=O)NNC(=S)NC(=O)c2ccc(Br)o2)ccc1Cl
active: potentiation [4] 10%
inactive: outcome [1] | outcome [2] | outcome [3] | outcome [5] | outcome [6] | outcome [7] | outcome [8] | outcome [9] | outcome [10] | outcome [11] | outcome [12] | outcome [13] | outcome [14] | outcome [15] | outcome [16] | outcome [17]

CCN1CCN(c2c(Cl)cccc2NC(=O)c2cc3ccccc3o2)CC1
inactive: outcome [1] | outcome [2] | outcome [3] | outcome [4] | outcome [5] | outcome [6] | outcome [7] | outcome [8] | outcome [9] | outcome [10] | outcome [11] | outcome [12] | outcome [13] | outcome [14] | outcome [16] | outcome [17]
active: potentiation [15] 7.29%

O=[N+]([O-])c1ccc(CN2CCN(c3nc4ccccc4s3)CC2)cc1
inactive: outcome [1] | outcome [2] | outcome [3] | outcome [5] | outcome [6] | outcome [7] | outcome [8] | outcome [9] | outcome [10] | outcome [11] | outcome [12] | outcome [13] | outcome [14] | outcome [16] | outcome [17]
active: potentiation [4] 7% | potentiation [15] 17.5%

O=C(CN1CCCCC1)Nc1ccccc1Oc1ccccc1
inactive: outcome [1] | outcome [2] | outcome [3] | outcome [4] | outcome [6] | outcome [7] | outcome [8] | outcome [9] | outcome [11] | outcome [12] | outcome [13] | outcome [15] | outcome [16] | outcome [17]
active: inhibition [5] 92% | inhibition [10] 33.5% | inhibition [14] 31.5%

CCN1CCN(c2ccc(S(=O)(=O)N3CCCCC3)cc2NC(=O)c2cc3ccccc3o2)CC1
inactive: outcome [1] | outcome [2] | outcome [3] | outcome [5] | outcome [6] | outcome [7] | outcome [8] | outcome [9] | outcome [10] | outcome [11] | outcome [12] | outcome [13] | outcome [14] | outcome [16] | outcome [17]
active: potentiation [4] 27% | potentiation [15] 24.6%

CN(CC(=O)Nc1ccc(F)cc1)C(=O)COC(=O)C1CCN(c2ccc(C(F)(F)F)cn2)CC1
active: inhibition [5] 70% | inhibition [14] 36.3%
inactive: outcome [1] | outcome [2] | outcome [3] | outcome [4] | outcome [6] | outcome [7] | outcome [8] | outcome [9] | outcome [10] | outcome [11] | outcome [12] | outcome [13] | outcome [15] | outcome [16] | outcome [17]

CN(C)C(CNC(=O)c1ccc(S(=O)(=O)NCc2ccco2)cc1)c1ccccc1 (stereo not given)
inactive: outcome [1] | outcome [2] | outcome [3] | outcome [4] | outcome [5] | outcome [6] | outcome [7] | outcome [8] | outcome [9] | outcome [10] | outcome [11] | outcome [12] | outcome [13] | outcome [14] | outcome [15] | outcome [16] | outcome [17]

C/C=C(/C)C(=O)O[C@@H]1c2cc(OC)c(OC)c(OC)c2-c2c(cc3c(c2OC)OCO3)C[C@H](C)[C@]1(C)O
inactive: outcome [1] | outcome [2] | outcome [3] | outcome [4] | outcome [5] | outcome [6] | outcome [7] | outcome [8] | outcome [9] | outcome [10] | outcome [11] | outcome [12] | outcome [13] | outcome [14] | outcome [15] | outcome [16] | outcome [17]

CCOc1ccc(OCC(O)CNC2CCN(Cc3ccccc3)CC2)cc1 (stereo not given)
inactive: outcome [3] | outcome [4] | outcome [6] | outcome [7] | outcome [8] | outcome [9] | outcome [12] | outcome [15] | outcome [16] | outcome [17]
active: activation [1] 144% | activation [2] 94% | inhibition [5] 36% | inhibition [10] 34.5% | activation [11] 83% | activation [13] 35.4% | inhibition [14] 25.6%

COc1cccc(N(C(=O)c2snc(C(N)=O)c2N)C(C(=O)NCC2CCCO2)c2ccc3ncccc3c2)c1 (stereo not given)
inactive: outcome [1] | outcome [2] | outcome [3] | outcome [4] | outcome [6] | outcome [7] | outcome [8] | outcome [9] | outcome [10] | outcome [11] | outcome [12] | outcome [13] | outcome [14] | outcome [15] | outcome [16] | outcome [17]
active: inhibition [5] 76%

CCOC(=O)C1(CC2CC2)CCN(Cc2cn[nH]c2-c2cccc(F)c2)CC1
inactive: outcome [1] | outcome [2] | outcome [3] | outcome [4] | outcome [5] | outcome [6] | outcome [7] | outcome [8] | outcome [9] | outcome [10] | outcome [11] | outcome [12] | outcome [13] | outcome [14] | outcome [15] | outcome [16] | outcome [17]
